Laboratory results from PubChem BioAssay (NCATS).
Several values for one entry are separate records, joined by “and”; a condition that tells them apart may be missing. Equal values may be shown once. Records with an inconclusive call do not appear. Activity calls are given as the source filed them. Unless noted, calls follow the shape of the dose curve; as a rule, active = well fitted curve in the direction sought with a large enough effect; inconclusive = small, poorly fitted or top-dose-only effect, or another doubt; inactive = no such curve, though single readings can be large; an effect the other way counts as inactive or inconclusive.

Key:
[1] = target: Calcium and integrin-binding protein 1 (Homo sapiens) (UniProt Q99828); experiment: Primary qHTS for Identification of Calcium Integrin Binding Protein 1 (CIB1) Competitor (AID 1508620); conditions: CIB1-GST / FITC-alphaIIb peptide fluorescence polarization; series mostly up to 114 µM;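 also: GST tagged CIB1 binding a fluorescein labelled alphaIIb integrin peptide tracer; top concentration of the series differs between compounds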
Calcium and integrin-binding protein 1 (Homo sapiens), sequence (Q99828 whole entry, looked up): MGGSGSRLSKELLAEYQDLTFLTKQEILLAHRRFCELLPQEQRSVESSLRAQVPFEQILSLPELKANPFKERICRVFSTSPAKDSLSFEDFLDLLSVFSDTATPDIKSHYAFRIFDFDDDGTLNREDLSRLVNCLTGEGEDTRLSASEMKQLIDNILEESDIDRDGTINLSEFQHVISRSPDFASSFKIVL
In short: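 Fluorescence polarization competition: CIB1-GST (1 uM final) preincubated with compound 15 min at room temperature, then FITC-labeled alphaIIb peptide (100 nM final) added for another 15 min. Polarization read at Ex 480/Em 540.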

[2] = Primary qHTS for small molecule stabilizers of the endoplasmic reticulum resident proteome: Secreted ER Calcium Modulated Protein (SERCaMP) assay (AID 1508630); conditions: SH-SY5Y GLuc-SERCaMP (Gaussia luciferase released on ER calcium loss) secretion, thapsigargin, luminescence; series mostly up to 38.4 µM; also: potency is read from the fitted curve at half-maximal effect
In short: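 GLuc-SERCaMP-expressing SH-SY5Y cells, pretreated 16 h with compound, are challenged with thapsigargin to empty ER calcium stores; after 4 h, coelenterazine is added directly to the medium and luminescence is imaged.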

[3] = A High-Content qHTS Against Drug Library for the Identification of Small Molecules that Inhibit DYT1 Early Onset Primary Dystonia-Associated Cell Pathology (AID 1645839; calls by dose curve); conditions: HEK293 Flp-In EGFP-delE TorsinA, punctate imaging, 48 h; series mostly up to 46.1 µM
In short: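 Readout: %pathology, the punctate EGFP-TorsinA distribution from imaging, as the primary channel and cell count as the toxicity counterscreen. HEK293 Flp-In cells expressing delE TorsinA were induced with tetracycline and treated with compound for 48 h.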

[4] = Primary qHTS for inhibitors of nuclear receptor binding SET domain protein 2 (NSD2) in an isogenic RCH-ACV NSD2 p.E1099K mutant (9B) (AID 1645876); conditions: RCH-ACV NSD2 E1099K (9B) viability, CellTiter-Glo, 72 h; series mostly up to 44.9 µM; also: nearly all actives have a fitted effect of over 70% in size
[5] = target: Cytochrome P450 2C9 (Homo sapiens) (UniProt P11712); experiment: Cytochrome P450 family 2 subfamily C member 9 (CYP2C9) small molecule antagonists: luciferase biochemical (cell-free) qHTS assay (AID 1645842; active = well fitted curve in the direction sought with a large enough effect in the repeat runs; an effect the other way counts as inactive or inconclusive; also: nearly all actives have a fitted effect of over 55% in size); conditions: P450-Glo CYP2C9 enzyme assay, luciferin luminescence; series mostly up to 57.4 µM
Cytochrome P450 2C9 (Homo sapiens), sequence (P11712 whole entry, looked up): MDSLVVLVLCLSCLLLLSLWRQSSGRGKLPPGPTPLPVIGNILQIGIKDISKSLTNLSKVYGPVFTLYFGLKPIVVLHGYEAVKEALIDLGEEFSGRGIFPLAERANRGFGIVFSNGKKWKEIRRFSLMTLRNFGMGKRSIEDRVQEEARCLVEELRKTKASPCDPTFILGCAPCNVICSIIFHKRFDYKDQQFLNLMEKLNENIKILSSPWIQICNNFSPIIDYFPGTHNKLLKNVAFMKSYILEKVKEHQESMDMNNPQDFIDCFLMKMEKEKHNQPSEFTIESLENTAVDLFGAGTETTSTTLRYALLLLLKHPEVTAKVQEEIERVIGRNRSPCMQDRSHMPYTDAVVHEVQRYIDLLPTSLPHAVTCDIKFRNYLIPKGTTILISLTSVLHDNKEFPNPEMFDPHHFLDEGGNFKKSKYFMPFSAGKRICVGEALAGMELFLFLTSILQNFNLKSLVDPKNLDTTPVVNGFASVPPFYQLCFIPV
In short: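 Luminescence, after 20 min with luciferin detection reagent, reflected CYP2C9 turnover during a 1 h NADPH-driven reaction at 37C. Enzyme-substrate mix contained 0.4% bovine serum albumin and was preincubated with compound 10 min at room temperature.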

[6] = Cytotoxicity counterscreen for inhibitors of SARS-CoV-2 cell entry (AID 1645845; calls by dose curve; also: nearly all actives have a fitted effect of over 50% in size); conditions: cell viability (SARS-CoV-2 entry assay cells); series mostly up to 57.1 µM
In short: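 Expi293F/hACE2 cells seeded overnight; cpd pin-transferred in DMSO, 1 h preincubation, + media, 48 h 37 C 5% CO2; ATPLite 1step luminescence; normalized to cells and no cells.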

[7] = Primary qHTS to identify inhibitors of SARS-CoV-2 cell entry (AID 1645846; calls by dose curve; also: nearly all actives have a fitted effect of over 45% in size); conditions: SARS-CoV-2 pseudovirus cell entry assay, luminescence; activity change, negative = inhibition: at 57.1 µM (top of the series) unless noted; series mostly up to 57.1 µM
In short: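 Using luciferase-reporting pseudoviruses carrying Wuhan-Hu-1 spike, the screen tracks entry into stably ACE2-expressing cells over 48 hr. Activity is expressed relative to spike particles versus particles lacking any fusion protein.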

Papain (Carica papaya) = Papain (Carica papaya) (UniProt P00784); experiment: Primary qHTS assay for inhibitors of the protease papain (AID 1645873); conditions: papain Z-FR-AMC cleavage, AMC fluorescence; series mostly up to 49.8 µM;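 also: papain turnover of Z-FR-AMC read as the AMC fluorescence gain over 10 min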
Papain (Carica papaya), sequence (P00784 whole entry, looked up, the tested form may be a part): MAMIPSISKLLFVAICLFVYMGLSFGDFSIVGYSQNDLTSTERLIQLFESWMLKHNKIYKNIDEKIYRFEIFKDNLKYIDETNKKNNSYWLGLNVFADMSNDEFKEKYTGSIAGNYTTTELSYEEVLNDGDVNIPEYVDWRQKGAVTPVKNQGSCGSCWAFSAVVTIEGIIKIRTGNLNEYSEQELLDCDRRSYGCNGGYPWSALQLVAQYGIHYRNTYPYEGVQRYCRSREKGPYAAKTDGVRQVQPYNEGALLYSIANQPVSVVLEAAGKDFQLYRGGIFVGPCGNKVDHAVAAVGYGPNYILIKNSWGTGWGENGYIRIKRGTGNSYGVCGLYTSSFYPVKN

[8] = Primary qHTS for inhibitors of nuclear receptor binding SET domain protein 2 (NSD2) in an RCH-ACV wild type WT cells (2C) (AID 1645877); conditions: RCH-ACV (leukaemia line) NSD2 WT (2C) viability, CellTiter-Glo, 72 h; series mostly up to 44.9 µM; also: nearly all actives have a fitted effect of over 70% in size; also: potency is read from the fitted curve at half-maximal effect
[9] = target: Cytochrome P450 2D6 (Homo sapiens) (UniProt P10635); experiment: Cytochrome P450 family 2 subfamily D member 6 (CYP2D6) small molecule antagonists: luciferase biochemical (cell-free) qHTS assay (AID 1645840; active = well fitted curve in the direction sought with a large enough effect in the repeat runs; an effect the other way counts as inactive or inconclusive; also: nearly all actives have a fitted effect of over 55% in size; also: potency is read from the fitted curve at half-maximal effect); conditions: P450-Glo CYP2D6 enzyme, luciferin luminescence, 1 h; series mostly up to 57.4 µM
Cytochrome P450 2D6 (Homo sapiens), sequence (P10635 whole entry, looked up): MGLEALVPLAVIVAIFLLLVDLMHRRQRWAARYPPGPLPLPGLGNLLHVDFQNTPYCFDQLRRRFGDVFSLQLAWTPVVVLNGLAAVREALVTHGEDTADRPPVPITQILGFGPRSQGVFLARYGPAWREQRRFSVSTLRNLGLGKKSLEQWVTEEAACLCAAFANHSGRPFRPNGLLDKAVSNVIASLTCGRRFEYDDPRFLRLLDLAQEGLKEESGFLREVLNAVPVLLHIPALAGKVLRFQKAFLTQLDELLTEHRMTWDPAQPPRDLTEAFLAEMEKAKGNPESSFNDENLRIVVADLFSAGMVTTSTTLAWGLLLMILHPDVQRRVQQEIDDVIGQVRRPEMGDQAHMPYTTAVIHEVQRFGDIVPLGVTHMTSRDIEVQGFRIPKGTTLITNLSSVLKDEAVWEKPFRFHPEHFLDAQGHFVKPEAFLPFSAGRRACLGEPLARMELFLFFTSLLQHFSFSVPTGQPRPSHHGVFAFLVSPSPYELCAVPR
In short: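 P450-Glo luminescent screen: recombinant CYP2D6 enzyme–proluciferin substrate mix preincubated with compound 10 min at room temperature, then NADPH regeneration added for 1 h at room temperature. Detection reagent added for 20 min; luciferin light read as relative luminescence units.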

[10] = Counterscreen qHTS for small molecule stabilizers of the endoplasmic reticulum resident proteome: GLuc-NoTag assay (AID 1508627); conditions: Gaussia luciferase NoTag secretion counterscreen, luminescence, thapsigargin 100 nM for final 4 h; series mostly up to 76.4 µM;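 also: SH-SY5Y cells given compound then 100 nM thapsigargin to empty ER calcium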
In short: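 SH-SY5Y cells stably expressing constitutively secreted GLuc (no SERCaMP tag) were pre-incubated 5 h, treated with compound for 19 h, then 100 nM thapsigargin for 4 h at 37C; medium GLuc read by coelenterazine luminescence.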

[11] = target: N-terminal Xaa-Pro-Lys N-methyltransferase 1 (Homo sapiens) (UniProt Q9BV86); experiment: Confirmatory qHTS for Inhibitors of N-terminal methyltransferase 1 (NTMT1): MTaseGlo Assay (AID 1645874); conditions: NTMT1 enzyme, MTase-Glo SAH luminescence; series mostly up to 204 µM;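 also: luminescence from SAH made as NTMT1 methylates SPKRIA peptide using SAM; nearly all actives have a fitted effect of over 65% in size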
N-terminal Xaa-Pro-Lys N-methyltransferase 1 (Homo sapiens), sequence (Q9BV86 whole entry, looked up): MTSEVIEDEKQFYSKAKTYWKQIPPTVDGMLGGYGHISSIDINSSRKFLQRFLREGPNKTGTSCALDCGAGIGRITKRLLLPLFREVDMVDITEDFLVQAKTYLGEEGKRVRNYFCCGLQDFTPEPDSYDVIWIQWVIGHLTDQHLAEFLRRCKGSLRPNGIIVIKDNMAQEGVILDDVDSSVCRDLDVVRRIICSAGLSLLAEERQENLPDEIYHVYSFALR
In short: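 Compounds are incubated with 125 nM NTMT1 and 100 uM SAM for 15 min before the SPKRIA peptide (1 uM) starts a 30 min room-temperature methylation. SAH is measured by coupled luciferase luminescence and curves fitted to a Hill equation.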

[12] = Confirmatory qHTS for small molecule stabilizers of the endoplasmic reticulum resident proteome: Secreted ER Calcium Modulated Protein (SERCaMP) assay (AID 1508628); conditions: SERCaMP secreted luciferase ER calcium/proteostasis reporter; series mostly up to 76.3 µM; also: potency is read from the fitted curve at half-maximal effect; nearly all actives have a fitted effect of over 40% in size
In short: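 SH-SY5Y cells stably expressing GLuc-SERCaMP, treated 16 h with compound (primary 1.53, 7.67, 38.3 uM; confirmation 11 concentrations, up to 76.6 uM), then 100 nM thapsigargin for 4 h. Secreted Gaussia luciferase in medium read by coelenterazine luminescence.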

[13] = target: Cytochrome P450 3A4 (Homo sapiens) (UniProt P08684); experiment: Cytochrome P450 family 3 subfamily A member 4 (CYP3A4) small molecule antagonists: luciferase qHTS assay (AID 1645841; active = well fitted curve in the direction sought with a large enough effect in the repeat runs; an effect the other way counts as inactive or inconclusive; also: nearly all actives have a fitted effect of over 45% in size); conditions: P450-Glo CYP3A4 enzyme assay, luciferin luminescence; series mostly up to 57.4 µM
Cytochrome P450 3A4 (Homo sapiens), sequence (P08684 whole entry, looked up): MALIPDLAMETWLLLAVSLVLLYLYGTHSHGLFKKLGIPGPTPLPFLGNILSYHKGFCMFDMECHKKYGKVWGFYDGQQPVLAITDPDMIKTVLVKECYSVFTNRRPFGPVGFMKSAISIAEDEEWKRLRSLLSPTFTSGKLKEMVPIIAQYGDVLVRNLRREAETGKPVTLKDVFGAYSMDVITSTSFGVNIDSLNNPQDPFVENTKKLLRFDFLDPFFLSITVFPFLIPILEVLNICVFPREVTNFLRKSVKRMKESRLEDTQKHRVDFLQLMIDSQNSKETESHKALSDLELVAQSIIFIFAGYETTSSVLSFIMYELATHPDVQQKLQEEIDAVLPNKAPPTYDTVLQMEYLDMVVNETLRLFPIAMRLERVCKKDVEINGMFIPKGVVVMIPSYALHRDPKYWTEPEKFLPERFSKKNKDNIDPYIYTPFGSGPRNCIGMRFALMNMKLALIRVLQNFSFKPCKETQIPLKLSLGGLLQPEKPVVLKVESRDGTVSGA
In short: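 P450-Glo CYP3A4 enzyme with proluciferin substrate was preincubated with DMSO-dissolved compounds for 10 min at room temperature. NADPH regeneration solution started a 1 h reaction. Detection reagent stopped it, and luminescence was read after 20 min.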

O=C1CN=C(c2ccccc2)c2cc([N+](=O)[O-])ccc2N1
inactive: Potency [1] | Potency [2] | outcome [3] | Potency [4]

CC(NC(C)(C)C)C(=O)c1cccc(Cl)c1 (stereo not drawn)
-12.4%: activity change, negative = inhibition [7]
inactive: Potency [1] | Potency [2] | outcome [3] | Potency [5] | Potency [6] | Potency [7] | outcome (Papain (Carica papaya)) | Potency [4] | Potency [8]

C=CCN1C[C@H](C)N([C@H](c2ccc(C(=O)N(CC)CC)cc2)c2cccc(OC)c2)C[C@H]1C
active: Potency [9] 2450 nM
inactive: Potency [1] | Potency [2] | outcome [3] | Potency [4] | Potency [8]

CCC1(c2ccc(N)cc2)CCC(=O)NC1=O (stereo not drawn)
inactive: Potency [1] | Potency [2] | outcome [3] | Potency [5] | Potency [7] | outcome (Papain (Carica papaya)) | Potency [4] | Potency [8]

CC(C)c1c(CN(C)C(C)Cc2ccccc2)n(C)n(-c2ccccc2)c1=O (stereo not drawn)
inactive: Potency [1] | Potency [2] | Potency [9] | Potency [4] | Potency [8]

C=C(C)[C@H]1CN[C@H](C(=O)O)[C@H]1CC(=O)O
inactive: Potency [1] | Potency [2] | Potency [9] | Potency [6] | Potency [7] | outcome (Papain (Carica papaya)) | Potency [4] | Potency [8]

COC1CC(=C(c2cccs2)c2cccs2)C[N+](C)(C)C1 (stereo not drawn)
active: Potency [8] 15000 nM
inactive: Potency [1] | Potency [2] | outcome [3] | Potency [5]
-29.5%: activity change, negative = inhibition [7]

CCN[C@H](C)Cc1cccc(C(F)(F)F)c1
inactive: Potency [1] | Potency [2] | outcome [3] | Potency [5] | Potency [4]
active: Potency [9] 3160 nM

C[C@@H]1CC2=CC(=O)CC[C@@H]2[C@H]2CC[C@@]3(C)[C@@H](CC[C@]3(C)O)[C@@H]21
inactive: Potency [1] | Potency [2] | outcome [3] | Potency [9] | Potency [5] | Potency [6]

C[C@H](N)C(=O)c1ccccc1
inactive: Potency [1] | outcome [10] | outcome [3] | outcome [11] | Potency [4] | Potency [8]

CC(C)N(CCC(C(N)=O)(c1ccccc1)c1ccccn1)C(C)C (stereo not drawn)
inactive: Potency [1] | Potency [2] | outcome [3] | Potency [9] | Potency [5] | Potency [6] | outcome (Papain (Carica papaya)) | Potency [4] | Potency [8]

O=C(CCCN1CCC2(CC1)C(=O)NCN2c1ccccc1)c1ccc(F)cc1
inactive: Potency [1] | Potency [5] | outcome (Papain (Carica papaya))
active: Potency [12] 5.62 µM and 2.24 µM and 3.16 µM | Potency [2] 1000 nM

O=P1(N(CCCl)CCCl)NCCCO1 (stereo not drawn)
inactive: Potency [1] | Potency [2] | outcome [3] | Potency [13] | Potency [6] | Potency [7] | outcome (Papain (Carica papaya)) | Potency [4] | Potency [8]
